Results on one sequence are retold here after paper PMC7862700, “An all-to-all approach to the identification of sequence-specific readers for epigenetic DNA modifications on cytosine”.

Assay in all cases: DAPPL (digital affinity profiling via proximity ligation, sequencing); 10 mM Tris-HCl pH 7.5, 50 mM NaCl, 1 mM DTT, 4% glycerol, room temperature, 30 min; GST-TFs on glutathione beads, 16-mer random dsDNA library, 0.1% formaldehyde crosslink after washing; high values mean tight binding
In one assay the target is T1, FLI1 (Homo sapiens, UniProt Q01543 1-452).
T1 sequence: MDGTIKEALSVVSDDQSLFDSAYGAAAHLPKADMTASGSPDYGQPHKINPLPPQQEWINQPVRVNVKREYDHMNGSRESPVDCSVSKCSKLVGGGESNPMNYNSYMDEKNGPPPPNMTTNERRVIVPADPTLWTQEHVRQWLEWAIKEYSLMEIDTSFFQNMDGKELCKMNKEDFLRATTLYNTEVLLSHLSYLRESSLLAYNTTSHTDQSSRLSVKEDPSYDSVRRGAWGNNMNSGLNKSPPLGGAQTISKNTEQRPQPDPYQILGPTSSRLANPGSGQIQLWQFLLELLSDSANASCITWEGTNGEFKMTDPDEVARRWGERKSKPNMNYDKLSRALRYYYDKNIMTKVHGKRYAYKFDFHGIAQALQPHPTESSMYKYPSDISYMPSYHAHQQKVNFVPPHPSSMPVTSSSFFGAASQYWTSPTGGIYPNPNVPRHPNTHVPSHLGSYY
The following applies: protein: recombinant; tags: N-terminal GST; dsDNA, one strand shown. In outline:
(§1)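 Pools were built from human transcription factors expressed in yeast as GST fusions, captured on glutathione beads and DNA-barcoded, along with a tag-only sample. Incubation with 200 nmole of a 16-mer random double-stranded DNA library lasted 30 min at room temperature in Tris/NaCl/DTT/glycerol buffer, and was followed by washing, 0.1% formaldehyde crosslinking, proximity ligation, PCR amplification and Illumina NextSeq500 sequencing. Binding signal is the quotient of each hexamer's read frequency for a factor and its frequency for the tag-only sample.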

In a further assay the target is T2, ELK1 (Homo sapiens, UniProt P19419 1-428).
T2 sequence: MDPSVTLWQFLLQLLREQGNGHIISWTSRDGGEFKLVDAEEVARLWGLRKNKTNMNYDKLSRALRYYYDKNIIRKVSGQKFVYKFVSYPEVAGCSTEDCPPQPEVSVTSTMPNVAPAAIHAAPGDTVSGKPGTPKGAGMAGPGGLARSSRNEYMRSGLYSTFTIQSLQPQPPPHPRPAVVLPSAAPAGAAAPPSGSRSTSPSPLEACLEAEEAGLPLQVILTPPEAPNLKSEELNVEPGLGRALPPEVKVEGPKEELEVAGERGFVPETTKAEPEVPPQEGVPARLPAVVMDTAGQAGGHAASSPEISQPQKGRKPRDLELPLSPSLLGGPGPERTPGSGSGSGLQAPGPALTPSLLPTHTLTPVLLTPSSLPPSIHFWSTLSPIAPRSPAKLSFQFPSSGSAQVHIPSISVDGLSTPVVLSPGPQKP
The following applies: protein: recombinant; tags: N-terminal GST; dsDNA, one strand shown. In outline: as §1

The next assay has as its target T3, GABPA (Homo sapiens, UniProt Q06546 1-454).
T3 sequence: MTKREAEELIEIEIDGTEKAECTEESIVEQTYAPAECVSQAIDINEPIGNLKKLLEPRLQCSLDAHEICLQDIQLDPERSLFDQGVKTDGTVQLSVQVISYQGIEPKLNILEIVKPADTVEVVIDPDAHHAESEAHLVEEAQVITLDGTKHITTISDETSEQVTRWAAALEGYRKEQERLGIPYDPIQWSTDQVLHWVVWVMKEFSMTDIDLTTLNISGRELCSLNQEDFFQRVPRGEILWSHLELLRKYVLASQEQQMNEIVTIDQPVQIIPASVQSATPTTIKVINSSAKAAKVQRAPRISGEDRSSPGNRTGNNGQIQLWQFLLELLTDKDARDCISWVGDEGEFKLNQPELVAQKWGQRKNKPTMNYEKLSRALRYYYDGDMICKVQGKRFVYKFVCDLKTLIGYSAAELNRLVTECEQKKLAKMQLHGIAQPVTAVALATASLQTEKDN
The settings on record: protein: recombinant; tags: N-terminal GST; dsDNA, one strand shown. The gist of the method:
as §1

Another assay addresses T4, ERG (Homo sapiens, UniProt P11308 1-479).
T4 sequence: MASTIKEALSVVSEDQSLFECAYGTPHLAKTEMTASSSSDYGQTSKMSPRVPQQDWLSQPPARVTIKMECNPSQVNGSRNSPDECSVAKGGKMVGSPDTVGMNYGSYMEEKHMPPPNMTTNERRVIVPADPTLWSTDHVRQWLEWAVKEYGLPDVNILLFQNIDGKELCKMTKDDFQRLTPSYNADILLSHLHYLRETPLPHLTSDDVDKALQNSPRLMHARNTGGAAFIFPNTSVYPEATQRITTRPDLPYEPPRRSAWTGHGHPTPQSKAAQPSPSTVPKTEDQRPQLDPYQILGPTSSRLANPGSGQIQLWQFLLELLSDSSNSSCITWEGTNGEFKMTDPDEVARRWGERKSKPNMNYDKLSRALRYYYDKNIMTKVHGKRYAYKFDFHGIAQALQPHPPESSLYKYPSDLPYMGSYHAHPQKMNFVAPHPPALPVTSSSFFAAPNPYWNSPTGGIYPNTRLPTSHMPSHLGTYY
The settings on record: protein: recombinant; tags: N-terminal GST; dsDNA, one strand shown. In outline:
as §1

The target of a further assay is ELF1 (Homo sapiens, UniProt P32519 1-619). The settings on record: protein: recombinant; tags: N-terminal GST; dsDNA, one strand shown. The gist of the method:
as §1

The target of another assay is T5, EHF (Homo sapiens, UniProt Q9NZC4 1-300).
T5 sequence: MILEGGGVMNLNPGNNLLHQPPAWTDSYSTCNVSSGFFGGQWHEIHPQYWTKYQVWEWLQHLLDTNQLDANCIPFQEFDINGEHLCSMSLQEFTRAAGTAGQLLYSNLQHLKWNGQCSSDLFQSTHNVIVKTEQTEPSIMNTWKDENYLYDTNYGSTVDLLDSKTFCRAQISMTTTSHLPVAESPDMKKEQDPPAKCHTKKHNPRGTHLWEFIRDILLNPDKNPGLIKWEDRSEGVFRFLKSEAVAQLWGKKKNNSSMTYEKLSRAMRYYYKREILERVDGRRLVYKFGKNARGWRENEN
The following applies: protein: recombinant; tags: N-terminal GST; dsDNA, one strand shown. The gist of the method: as §1

A further assay concerns the target SPI1 (Homo sapiens, UniProt P17947 1-270). The following applies: protein: recombinant; tags: N-terminal GST; dsDNA, one strand shown. The gist of the method: as §1
Another assay has as its target SPIB (Homo sapiens, UniProt Q01892 1-262). The settings on record: protein: recombinant; tags: N-terminal GST; dsDNA, one strand shown. The gist of the method: as §1
Another assay addresses T6, ELK3 (Homo sapiens, UniProt P41970 1-407).
T6 sequence: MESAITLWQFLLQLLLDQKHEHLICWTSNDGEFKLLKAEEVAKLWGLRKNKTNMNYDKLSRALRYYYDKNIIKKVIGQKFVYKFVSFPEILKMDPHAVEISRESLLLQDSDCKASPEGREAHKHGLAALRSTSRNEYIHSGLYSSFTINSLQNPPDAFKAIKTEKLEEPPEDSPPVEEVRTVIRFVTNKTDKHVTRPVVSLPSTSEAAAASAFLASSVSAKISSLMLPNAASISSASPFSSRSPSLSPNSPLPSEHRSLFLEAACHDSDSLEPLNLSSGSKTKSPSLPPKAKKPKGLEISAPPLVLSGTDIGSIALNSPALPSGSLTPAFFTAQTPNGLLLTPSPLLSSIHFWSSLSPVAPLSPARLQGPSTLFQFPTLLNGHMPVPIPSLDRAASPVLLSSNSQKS
The settings on record: protein: recombinant; tags: N-terminal GST; dsDNA, one strand shown. The gist of the method:
as §1

The target of another assay is T7, FEV (Homo sapiens, UniProt Q99581 1-238).
T7 sequence: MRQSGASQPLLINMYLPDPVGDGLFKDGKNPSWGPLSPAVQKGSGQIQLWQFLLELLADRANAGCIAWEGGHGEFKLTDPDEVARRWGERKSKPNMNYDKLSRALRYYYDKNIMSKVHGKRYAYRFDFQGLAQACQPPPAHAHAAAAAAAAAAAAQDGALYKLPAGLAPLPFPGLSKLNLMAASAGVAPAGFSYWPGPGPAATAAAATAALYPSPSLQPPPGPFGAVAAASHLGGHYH
The following applies: protein: recombinant; tags: N-terminal GST; dsDNA, one strand shown. The gist of the method:
as §1

In a further assay the target is ETV5 (Homo sapiens, UniProt P41161 1-510). The settings on record: protein: recombinant; tags: N-terminal GST; dsDNA, one strand shown. The gist of the method: as §1
Sequence of ETV5 (P41161 whole entry): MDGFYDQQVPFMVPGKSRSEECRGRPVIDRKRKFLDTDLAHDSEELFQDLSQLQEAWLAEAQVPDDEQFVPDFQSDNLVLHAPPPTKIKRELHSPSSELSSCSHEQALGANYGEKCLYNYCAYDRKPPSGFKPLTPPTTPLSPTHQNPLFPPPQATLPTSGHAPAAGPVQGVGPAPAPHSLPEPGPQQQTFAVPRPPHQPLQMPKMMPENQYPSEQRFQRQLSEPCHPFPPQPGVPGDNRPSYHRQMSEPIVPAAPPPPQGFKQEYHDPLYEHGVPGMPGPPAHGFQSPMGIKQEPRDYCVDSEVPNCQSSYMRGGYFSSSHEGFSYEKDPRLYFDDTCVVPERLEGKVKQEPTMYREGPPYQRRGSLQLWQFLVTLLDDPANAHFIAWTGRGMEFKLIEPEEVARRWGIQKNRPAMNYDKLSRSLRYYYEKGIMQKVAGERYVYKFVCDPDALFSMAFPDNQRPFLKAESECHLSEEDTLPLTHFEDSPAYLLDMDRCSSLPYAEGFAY
Another assay concerns the target HSF1 (Homo sapiens, UniProt Q00613 1-529). The following applies: protein: recombinant; tags: N-terminal GST; chain copies: 3; dsDNA, one strand shown. The gist of the method: as §1
The next assay deals with T8, SPIC (Homo sapiens, UniProt Q8N5J4 1-248).
T8 sequence: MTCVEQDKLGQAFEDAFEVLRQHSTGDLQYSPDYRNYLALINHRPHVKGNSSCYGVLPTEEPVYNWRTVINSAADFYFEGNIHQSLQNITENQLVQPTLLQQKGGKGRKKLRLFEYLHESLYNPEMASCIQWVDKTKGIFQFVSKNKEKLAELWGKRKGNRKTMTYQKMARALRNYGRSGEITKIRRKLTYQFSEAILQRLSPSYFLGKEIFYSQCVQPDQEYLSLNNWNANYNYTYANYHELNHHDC
The following applies: protein: recombinant; tags: N-terminal GST; dsDNA, one strand shown. In outline:
as §1

A further assay addresses ELF4 (Homo sapiens, UniProt Q99607 1-663). The following applies: protein: recombinant; tags: N-terminal GST; dsDNA, one strand shown. The gist of the method:
as §1

A further assay deals with T9, ELK4 (Homo sapiens, UniProt P28324-2 1-405).
T9 sequence: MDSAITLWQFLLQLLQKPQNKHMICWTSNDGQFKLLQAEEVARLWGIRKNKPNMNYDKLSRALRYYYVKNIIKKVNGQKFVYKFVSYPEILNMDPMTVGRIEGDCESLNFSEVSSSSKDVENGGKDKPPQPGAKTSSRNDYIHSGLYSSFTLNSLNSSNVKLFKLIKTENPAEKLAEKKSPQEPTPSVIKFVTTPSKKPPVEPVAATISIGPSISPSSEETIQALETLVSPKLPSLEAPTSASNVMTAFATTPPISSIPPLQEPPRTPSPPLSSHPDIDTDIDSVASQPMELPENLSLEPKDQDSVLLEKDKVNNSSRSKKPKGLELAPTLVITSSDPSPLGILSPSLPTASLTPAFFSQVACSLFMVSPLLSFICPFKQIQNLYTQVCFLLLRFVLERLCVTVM
The settings on record: protein: recombinant; tags: N-terminal GST; dsDNA, one strand shown. The gist of the method:
as §1

The next assay concerns the target T10, ETV2 (Homo sapiens, UniProt O00321 1-342).
T10 sequence: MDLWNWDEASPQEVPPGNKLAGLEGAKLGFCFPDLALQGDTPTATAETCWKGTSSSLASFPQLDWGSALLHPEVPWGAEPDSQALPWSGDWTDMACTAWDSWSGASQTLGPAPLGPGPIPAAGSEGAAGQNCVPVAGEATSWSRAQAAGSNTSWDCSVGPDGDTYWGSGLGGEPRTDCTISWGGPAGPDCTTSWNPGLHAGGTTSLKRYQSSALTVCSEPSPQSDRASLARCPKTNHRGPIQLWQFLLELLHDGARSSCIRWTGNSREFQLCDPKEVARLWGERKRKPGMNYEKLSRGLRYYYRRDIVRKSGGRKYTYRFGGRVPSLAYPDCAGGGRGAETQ
The settings on record: protein: recombinant; tags: N-terminal GST; dsDNA, one strand shown. The gist of the method: as §1

In the next assay the target is T11, ELF3 (Homo sapiens, UniProt P78545 1-371).
T11 sequence: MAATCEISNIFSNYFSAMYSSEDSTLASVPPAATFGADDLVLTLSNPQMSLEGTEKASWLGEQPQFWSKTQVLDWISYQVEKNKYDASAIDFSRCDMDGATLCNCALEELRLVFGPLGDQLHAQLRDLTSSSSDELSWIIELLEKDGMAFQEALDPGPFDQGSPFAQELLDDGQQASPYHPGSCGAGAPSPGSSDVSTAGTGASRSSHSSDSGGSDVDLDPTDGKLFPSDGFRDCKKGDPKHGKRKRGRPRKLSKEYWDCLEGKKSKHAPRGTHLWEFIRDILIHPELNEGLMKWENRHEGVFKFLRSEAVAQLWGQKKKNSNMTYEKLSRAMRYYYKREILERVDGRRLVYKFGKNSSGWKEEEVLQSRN
The following applies: protein: recombinant; tags: N-terminal GST; dsDNA, one strand shown. The gist of the method: as §1

The next assay concerns the target CRX (Homo sapiens, UniProt O43186 1-299). The settings on record: protein: recombinant; tags: N-terminal GST; dsDNA, one strand shown. In outline:
as §1

A further assay deals with ETV1 (Homo sapiens, UniProt P50549 1-477). The settings on record: protein: recombinant; tags: N-terminal GST; dsDNA, one strand shown. The gist of the method:
as §1

Sequence of ELF1 (P32519 whole entry): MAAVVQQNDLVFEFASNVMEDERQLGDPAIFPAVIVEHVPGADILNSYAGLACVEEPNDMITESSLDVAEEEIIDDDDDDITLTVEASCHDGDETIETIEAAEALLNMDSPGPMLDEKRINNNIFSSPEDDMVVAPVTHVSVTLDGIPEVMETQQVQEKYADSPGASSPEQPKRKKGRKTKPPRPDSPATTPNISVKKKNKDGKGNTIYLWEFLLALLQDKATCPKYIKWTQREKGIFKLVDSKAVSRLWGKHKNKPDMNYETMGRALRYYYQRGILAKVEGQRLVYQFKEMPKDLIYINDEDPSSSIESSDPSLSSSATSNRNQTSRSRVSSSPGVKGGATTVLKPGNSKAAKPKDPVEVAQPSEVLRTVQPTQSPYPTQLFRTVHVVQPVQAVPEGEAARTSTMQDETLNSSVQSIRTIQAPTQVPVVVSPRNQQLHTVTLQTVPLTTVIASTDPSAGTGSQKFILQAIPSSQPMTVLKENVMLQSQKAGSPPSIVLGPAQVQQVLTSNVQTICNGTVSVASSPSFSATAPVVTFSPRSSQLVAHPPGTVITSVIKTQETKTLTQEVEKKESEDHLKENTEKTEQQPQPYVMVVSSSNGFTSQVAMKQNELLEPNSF
Sequence of ETV1 (P50549 whole entry): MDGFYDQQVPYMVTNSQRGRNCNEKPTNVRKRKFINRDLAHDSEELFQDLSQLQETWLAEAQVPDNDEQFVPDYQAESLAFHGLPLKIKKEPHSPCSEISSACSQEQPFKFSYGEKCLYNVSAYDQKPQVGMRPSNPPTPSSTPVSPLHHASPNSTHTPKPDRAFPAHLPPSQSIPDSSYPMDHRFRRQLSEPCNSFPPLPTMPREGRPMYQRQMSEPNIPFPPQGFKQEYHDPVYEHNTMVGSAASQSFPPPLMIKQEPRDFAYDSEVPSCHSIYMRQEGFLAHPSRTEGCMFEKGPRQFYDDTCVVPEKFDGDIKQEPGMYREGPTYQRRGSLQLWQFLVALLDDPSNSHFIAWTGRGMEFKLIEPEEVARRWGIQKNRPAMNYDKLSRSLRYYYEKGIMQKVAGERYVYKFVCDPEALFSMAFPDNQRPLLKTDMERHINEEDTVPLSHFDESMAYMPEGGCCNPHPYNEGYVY
Sequence of HSF1 (Q00613 whole entry): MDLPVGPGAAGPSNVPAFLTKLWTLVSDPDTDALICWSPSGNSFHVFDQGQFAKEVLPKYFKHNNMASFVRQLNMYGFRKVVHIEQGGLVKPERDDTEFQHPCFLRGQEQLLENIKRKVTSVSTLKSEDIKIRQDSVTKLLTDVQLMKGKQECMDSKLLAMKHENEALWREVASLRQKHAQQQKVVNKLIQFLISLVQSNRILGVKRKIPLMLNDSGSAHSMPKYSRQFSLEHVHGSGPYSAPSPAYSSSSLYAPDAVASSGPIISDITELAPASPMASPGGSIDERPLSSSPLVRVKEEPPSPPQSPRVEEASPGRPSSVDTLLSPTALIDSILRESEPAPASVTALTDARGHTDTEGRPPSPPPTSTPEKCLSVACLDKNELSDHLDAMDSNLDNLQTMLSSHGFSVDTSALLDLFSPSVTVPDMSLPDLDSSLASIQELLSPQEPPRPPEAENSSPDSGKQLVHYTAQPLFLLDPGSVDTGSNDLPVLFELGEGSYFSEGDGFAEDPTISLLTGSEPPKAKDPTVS
Sequence of ELF4 (Q99607 whole entry): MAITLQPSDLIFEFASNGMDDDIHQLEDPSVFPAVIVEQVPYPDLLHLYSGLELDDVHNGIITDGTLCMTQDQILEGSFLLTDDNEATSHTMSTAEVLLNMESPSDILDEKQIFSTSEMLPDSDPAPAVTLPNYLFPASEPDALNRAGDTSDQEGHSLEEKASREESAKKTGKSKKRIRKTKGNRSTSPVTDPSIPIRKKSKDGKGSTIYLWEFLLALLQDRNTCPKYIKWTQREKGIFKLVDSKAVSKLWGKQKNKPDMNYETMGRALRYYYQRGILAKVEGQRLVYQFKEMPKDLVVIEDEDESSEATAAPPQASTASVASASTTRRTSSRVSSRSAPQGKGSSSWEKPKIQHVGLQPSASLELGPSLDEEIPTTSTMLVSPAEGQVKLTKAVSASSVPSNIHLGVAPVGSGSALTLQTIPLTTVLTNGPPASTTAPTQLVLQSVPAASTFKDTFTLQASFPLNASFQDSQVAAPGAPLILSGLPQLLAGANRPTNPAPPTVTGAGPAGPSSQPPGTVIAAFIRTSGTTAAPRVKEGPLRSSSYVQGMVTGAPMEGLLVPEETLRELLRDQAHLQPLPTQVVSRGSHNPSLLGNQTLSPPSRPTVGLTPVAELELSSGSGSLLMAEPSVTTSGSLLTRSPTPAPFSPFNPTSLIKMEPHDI
Sequence of SPIB (Q01892 whole entry): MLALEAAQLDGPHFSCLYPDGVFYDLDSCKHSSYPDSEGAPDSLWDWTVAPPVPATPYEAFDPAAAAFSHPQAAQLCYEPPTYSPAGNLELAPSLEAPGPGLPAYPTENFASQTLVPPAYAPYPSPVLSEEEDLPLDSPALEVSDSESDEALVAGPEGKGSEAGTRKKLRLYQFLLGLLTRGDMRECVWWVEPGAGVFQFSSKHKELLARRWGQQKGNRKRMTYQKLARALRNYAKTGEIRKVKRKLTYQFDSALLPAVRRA
Sequence of CRX (O43186 whole entry): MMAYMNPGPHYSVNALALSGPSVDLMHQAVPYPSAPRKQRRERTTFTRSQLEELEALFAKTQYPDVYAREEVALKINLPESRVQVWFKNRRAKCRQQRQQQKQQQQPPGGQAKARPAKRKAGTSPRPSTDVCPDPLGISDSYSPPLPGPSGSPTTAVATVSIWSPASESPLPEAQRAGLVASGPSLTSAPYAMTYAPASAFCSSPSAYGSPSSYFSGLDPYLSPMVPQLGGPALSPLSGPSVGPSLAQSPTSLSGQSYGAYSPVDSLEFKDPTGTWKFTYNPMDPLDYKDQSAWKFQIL

With AATATT, the binding signal in the assay with FLI1 was 1.39 fold enrichment (6-mer frequency, TF over GST control); in the assay with ELK1 it was 1.29 fold enrichment (6-mer frequency, TF over GST control); in the assay with GABPA, 1.29 fold enrichment (6-mer frequency, TF over GST control); in the assay with ERG, 1.18 fold enrichment (6-mer frequency, TF over GST control); with ELF1 it was 1.36 fold enrichment (6-mer frequency, TF over GST control); with EHF it was 1.32 fold enrichment (6-mer frequency, TF over GST control). Further, the binding signal with SPI1 was 1.23 fold enrichment (6-mer frequency, TF over GST control); with SPIB, 1.34 fold enrichment (6-mer frequency, TF over GST control); with ELK3, 1.42 fold enrichment (6-mer frequency, TF over GST control); with FEV, 1.3 fold enrichment (6-mer frequency, TF over GST control); with ETV5 it was 1.4 fold enrichment (6-mer frequency, TF over GST control); in the assay with HSF1 it was 1.93 fold enrichment (6-mer frequency, TF over GST control). Besides, the binding signal with SPIC is 1.45 fold enrichment (6-mer frequency, TF over GST control); with ELF4 it was 1.38 fold enrichment (6-mer frequency, TF over GST control); with ELK4, 1.35 fold enrichment (6-mer frequency, TF over GST control); in the assay with ETV2 it was 1.23 fold enrichment (6-mer frequency, TF over GST control); with ELF3, 1.36 fold enrichment (6-mer frequency, TF over GST control); with CRX it was 1.61 fold enrichment (6-mer frequency, TF over GST control). In the assay with ETV1, the binding signal was 1.36 fold enrichment (6-mer frequency, TF over GST control).
